Methyltransferases: Primary Screen for Target Class Profiling of Small Molecule Inhibitors of Methyltransferases. purified enzyme, MTase-Glo SAH luminescence; stronger effect = lower value. calls only at 40 µM. 25,000 tested, 3.9% active. AID 1745853, 2022; call rule not given here
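Each enzyme was reacted with SAM and its substrate, with compounds tested once at 40 uM; SAH formed was read by MTase-Glo luminescence.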
Large screens that a line does not name were inactive; ! = repeats disagree. The entries come from a sample that favours hits as a whole.

Cc1c(NC(=O)c2ccc(C(C)(C)C)cc2)cccc1-c1cn(C)c(=O)c(Nc2ccc(C(=O)N3CCOCC3)cc2)n1	none
COc1ccc(-c2cc3n(n2)CC(C)(C(=O)NCc2ccccc2)N(Cc2ccc(SC)cc2)C3=O)cc1 (configuration not stated)	none
COc1ccc(Sc2ccc(NC(=O)c3ccccc3Cl)cc2C#N)cc1	none
Oc1cc(CNC(=S)/C=C/c2cc(O)c(O)c(Br)c2)cc(O)c1O	Methyltransferases active
CCCCCNc1nc2c(-c3ccc(C)cc3)nnn2c2ccccc12	none
COc1cccc(Cn2nc3n(Cc4ccccc4)c(=O)c4ccc(C(=O)NCC(C)C)cc4n3c2=O)c1	none
CC1(C)CC[C@@]2(C(=O)O[C@@H]3O[C@H](CO)[C@@H](O)[C@H](O)[C@H]3O)C(C1)C1=CCC3[C@@]4(C)CC[C@@H](O[C@@H]5O[C@H](C(=O)O)[C@@H](O[C@@H]6OC[C@@H](O)[C@H](O)[C@H]6O)[C@H](O[C@@H]6OC[C@](O)(CO)[C@H]6O)[C@H]5O)C(C)(C)C4CC[C@@]3(C)[C@]1(C)C[C@H]2O (some centres not stated)	none
CN1CCC(c2c[nH]c3ccc(NC(=O)c4ccc(F)cc4)cc23)CC1	Methyltransferases active
CCc1ccc(N2C(=O)c3cc(-c4ccc(OC)cc4)nn3CC2(C)C(=O)NCc2ccccc2OC)cc1 (configuration not stated)	none
CCOC(=O)c1cc2n(n1)CC(C)(C(=O)NC1CCCC1)N(c1ccc(OC)cc1OC)C2=O (configuration not stated)	none
CCCN1C(=O)c2c(C(=O)NCc3ccc(OC)cc3OC)ncn2CC1(C)C(=O)NCc1ccc(F)cc1 (configuration not stated)	none
C=CCn1c(=O)c2ccc(C(=O)NCC(C)C)cc2n2c(=O)n(CC(=O)Nc3ccccc3F)nc12	none
CCc1ccc(N2C(=O)CSc3c(c4ccccc4n3C)C2C(=O)NCCC(C)C)cc1 (configuration not stated)	none
CNc1nccc(-c2cccnc2Oc2cc(C(=O)Nc3cccc(C(F)(F)F)c3)ccc2C)n1	none
CC(C)NC(=O)c1ccc2c(=O)n(C3CC3)c3nn(CC(=O)Nc4ccc(Cl)cc4)c(=O)n3c2c1	none
COc1ccc(OC)c(CCN2C(=O)c3cc4occc4n3CC2(C)C(=O)NC2CCCCC2)c1 (configuration not stated)	none
CC(C)CNC(=O)c1ccc2c(=O)n(C(C)C)c3nn(CC(=O)NC(C)(C)C)c(=O)n3c2c1	none
O=C(CSc1nnc2n(CCc3ccccc3)c(=O)c3ccccc3n12)Nc1ccc(F)cc1F	none
C=C1C(=O)O[C@@H]2/C=C(\CO)CC/C=C(\CO)[C@H](OC(C)=O)C(OC(=O)C(C)CC)C12 (some centres not stated)	none
CCCN1C(=O)c2cc(C(=O)NCCN(C)C)nn2CC1(C)C(=O)NC1CCCC1 (configuration not stated)	none
CC1(C(=O)NC2CCCC2)Cn2c(cc3ccccc32)C(=O)N1CCCN1CCOCC1 (configuration not stated)	none
Nc1nc(NCC2CCC(CNS(=O)(=O)c3cccc4ccccc34)CC2)nc2ccccc12 (configuration not stated)	Methyltransferases active
COc1cc(Nc2nc3c(S(=O)(=O)c4ccccc4)nnn3c3ccccc23)cc(OC)c1	none
CCCC1c2cccn2CCN1C(=O)Nc1cc(C)cc(C)c1 (configuration not stated)	none
CC(C)CNC(=O)c1ccc2c(=O)n(C(C)C)c3nn(Cc4ccccc4F)c(=O)n3c2c1	none
COc1cccc(Nc2nc3c(S(=O)(=O)c4ccc(C)cc4)nnn3c3ccccc23)c1	none
CNc1cc2c(Nc3cccc(Br)c3)ncnc2cn1	Methyltransferases active
Cc1ccccc1-n1c(Cn2nc(-c3cccc(O)c3)c3c(N)ncnc32)nc2cccc(C)c2c1=O	Methyltransferases active
O=c1[nH]c2ccc(S(=O)(=O)Nc3ccc(N4CCOCC4)cc3)cc2[nH]1	none
Cc1ccc(CN2CCC3(CC2)CC(c2ccccc2)C(=O)N3C)cc1F (configuration not stated)	none
CSc1ccc(CCNC(=O)c2cc3n(n2)CCCN(Cc2ccc(F)cc2)C3=O)cc1	none
O=C(/C=C/c1ccccc1)OC[C@]12O[C@H]1[C@@H](O)[C@@H]1C=CO[C@@H](O[C@@H]3O[C@H](CO)[C@@H](O)[C@H](O)[C@H]3O)[C@@H]12	Methyltransferases active
CC(C)NCC(O)c1ccc(O)c(O)c1 (configuration not stated)	none
CC(C)CCn1c(=O)c2ccc(C(=O)NC3CCCC3)cc2n2c(SCC(=O)c3ccccc3)nnc12	none
CCOC(=O)C(Cc1cccc(N2CCN(C(=O)OC(C)(C)C)CC2)c1)OC (configuration not stated)	none
Cc1ccccc1Cn1nc2n(C(C)C)c(=O)c3ccc(C(=O)NC4CCCC4)cc3n2c1=O	none
NC[C@H](O)c1ccc(O)c(O)c1	Methyltransferases active
CNC(=O)[C@@H]1CN(C(=O)c2cc3cc(OC)ccc3[nH]2)C[C@H]1COC	none
O=C1Nc2ccccc2C12CN([S+](=O)([O-])c1ccccc1)C2	none
O=S(=O)(c1ccccc1)c1nnn2c1nc(NC1CCN(Cc3ccccc3)CC1)c1ccccc12	none
CN(C)C/C=C/C(=O)Nc1cccc(C(=O)Nc2cccc(Nc3ncc(Cl)c(-c4c[nH]c5ccccc45)n3)c2)c1	Methyltransferases active
COc1ccc(NC(=O)Cn2nc3n(Cc4ccccc4)c(=O)c4ccccc4n3c2=O)cc1	none
COc1ccc(-c2cc3n(n2)CC(C)(C(=O)NCc2ccccc2)N(c2cccc(C)c2C)C3=O)cc1 (configuration not stated)	none

Screens deposited in PubChem BioAssay by National Center for Advancing Translational Sciences (NCATS).
